We go through 12 compounds from PubChem BioAssay (NCI).

Common to all, as to assay: NCI-60 one-dose screen, 48 h (100 = growth as untreated, 0 = no growth, -100 = all killed)
Common to all, as to conditions: 10 µM unless noted

Test [1] has as its system HCT-15 colon.
Test [2] deals with HT29 colon.
The subject of test [3] is SNB-75 CNS.
For test [4], the system named is SNB-19 CNS.
Test [5] has as its system U251 CNS.
Test [6] deals with PC-3 prostate.
The subject of test [7] is SK-MEL-5 melanoma.
In test [8] the test system is UACC-62 melanoma.
Test [9] concerns LOX IMVI melanoma.
Test [10] concerns SK-MEL-28 melanoma.
Test [11] concerns SK-MEL-2 melanoma.
In test [12] the test system is EKVX NSCLC.
The test system of test [13] is SN12C renal.
For test [14], the system named is TK-10 renal.
Test [15] relates to ACHN renal.
In test [16] the test system is CAKI-1 renal.
The test system of test [17] is A498 renal.
Test [18] deals with CCRF-CEM leukemia.
The test system of test [19] is MOLT-4 leukemia.
Test [20] concerns UO-31 renal.

About 83,000 compounds went through this panel and 20% of them were active in at least one assay; those are over-represented in the sample as a whole.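 96-well plates, one dose, 48 hours. Percent growth reported; active if below 10.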 Values without a mark were called inactive. The source made the active and inactive calls.

Regarding `COC1=CC(=O)c2ccccc2C1=O`, the growth in [1] is 99.7%; in test [2], 38.9%; in test [3] it was 33.7%; in test [4] it was 105%; in test [5] it was 52.6%; in [6], 65.7%. Also, the growth in [7] is 47.8%; in test [8] it was 74.2%; in test [9], 4.09% (active); in [10] it was 90%; in [11], 69.3%; in test [12] it was 110%. The growth in test [13] was 84.8%; in test [14], 94%; in test [15] it was 75.6%; in test [16] it was 95.6%; in test [17], 107%.
Consider `COc1ccc(C(=O)c2nc3ccccc3n2CC(=O)c2ccc(F)cc2)cc1`, for which the growth was 56% in [1]; 55% in test [2]; 59.6% in test [3]; 95.6% in test [4]; 90.5% in test [5]; 83.2% in test [6]. The growth in [7] is 88%; in test [8] it was 65.3%; in [9], 94.5%; in [10], 80.2%; in test [11] it was 72.4%; in test [12], 190%. Besides, the growth is 92.7% in test [13]; 84.2% in test [14]; 105% in test [15]; 115% in [16]; 116% in test [17]; 79.6% in [18]. Besides, the growth in [19] was 74.8%.
For `COc1ccc(C(=O)C2C(C#N)C(C#N)C3c4ccccc4C=CN23)cc1` (stereo unspecified), the growth in test [1] was 94.5%; in test [2] it was 84.4%; in [3], 74.8%; in test [4] it was 85.4%; in test [5], 93.6%; in test [6], 84.7%. Besides, the growth in test [7] is 84.2%; in [8] it was 63%; in test [9] it was 87.8%; in test [10] it was 98.9%; in test [11] it was 88.5%; in [12] it was 84.2%. The growth is 80.9% in test [13]; 131% in test [14]; 91.3% in test [15]; 72.4% in test [16]; 80.9% in test [17]; 82.5% in [18]. Further, the growth in [19] is 95.6%.
On to `COc1ccc(-c2nc([C@@H](C)Sc3nc(N)cc(N)n3)c(C)s2)cc1OCCN1CCOCC1`, for which the growth in [1] was 103%; in test [2] it was 97.4%; in test [3], 91.9%; in test [4], 91.3%; in [5], 91.8%; in test [6], 79.8%. For the same compound, the growth was 82.2% in [7]; 84.3% in test [8]; 95.8% in test [9]; 113% in test [10]; 104% in [11]; 99.8% in test [13]. Moreover, the growth was 73.7% in test [20]; 104% in [14]; 92.3% in [15]; 90.6% in test [16]; 35.6% in [17]; 83.7% in test [18]. In [19], the growth is 85.1%.
As for `COc1ccc(/C=C/c2nc(Nc3ccc(S(=O)(=O)Nc4nc(C)cc(C)n4)cc3)c3ccccc3n2)cc1`, the growth in test [1] is 50.5%; in [2], 62.2%; in test [3], 85.7%; in test [4], 75.6%; in test [5] it was 69.7%; in test [6], 77.5%. Moreover, the growth in [7] was 61.1%; in test [8], 20.8%; in test [9], 26.3%; in test [10], 87.4%; in [11], 75.2%; in [13], 76.8%. For the same compound, the growth was 51.8% in test [20]; 71.1% in test [14]; 57.7% in [15]; 53.1% in test [16]; 7.8% (active) in test [17]; 61.5% in test [18]. For the same compound, in test [19], the growth is 65.7%.
As to `C=C1C(=O)O[C@H]2[C@H]1CC/C(COC(=O)NCC(C)c1ccc(CC(C)C)cc1)=C\CC[C@@]1(C)O[C@@H]21` (stereo partly specified), the growth is -59.2% (active) in [1]; -60.6% (active) in test [2]; -5.57% (active) in test [3]; 36.9% in test [4]; -22.3% (active) in test [5]; 0.0191% (active) in [6]. The growth in test [7] was 17.1%; in test [8], -37.7% (active); in test [9], -83.8% (active); in [11], -45.2% (active); in test [12], -6.2% (active); in test [13], -57% (active). For the same compound, the growth in [20] was -100% (active); in [14], -36.1% (active); in [15] it was -100% (active); in test [16], -23.9% (active); in test [18], -24.2% (active); in [19], -8.4% (active).
Regarding `CC1(C)NCCC[C@]2(C)[C@H]3CC(=O)[C@H]4[C@@H]5C[C@](C)(CO)CC[C@]5(C)CC[C@@]4(C)[C@]3(C)CC[C@@H]12`, the growth was 98.9% in [1]; 69.8% in [2]; 78.1% in test [3]; 99.4% in test [4]; 91.4% in test [5]; 83.5% in test [6]. Moreover, the growth was 98.3% in test [7]; 98% in test [8]; 97.1% in test [9]; 99.5% in test [11]; 96.9% in test [12]; 101% in test [13]. In addition, the growth is 95.5% in test [20]; 100% in test [14]; 102% in test [15]; 81.6% in test [16]; 100% in test [17]; 93.1% in test [18]. Besides, the growth in test [19] is 67%.
Consider `Nc1c(C(=O)Nc2cccc3cnccc23)sc2nc3c(cc12)CN(Cc1ccccc1)CC3`, for which the growth was 107% in test [1]; 108% in test [2]; 96.5% in [3]; 99.6% in test [4]; 108% in test [5]; 91.3% in [6]. Further, the growth in [7] is 98.8%; in [8] it was 96.4%; in [9], 103%; in test [11] it was 116%; in test [12], 101%; in test [13], 97.5%. The growth is 75.5% in test [20]; 140% in test [14]; 99.9% in test [15]; 90.1% in [16]; 109% in [18]; 107% in test [19].
Regarding `O=[N+]([O-])c1cc(Br)c2cccc3c2c1CC3`, the growth in [1] is 100%; in test [2], 108%; in [3] it was 100%; in test [4], 98.7%; in test [5], 99.8%; in test [6], 96.2%. Further, the growth was 102% in test [7]; 89% in test [8]; 109% in [9]; 118% in [11]; 109% in test [12]; 101% in test [13]. Also, the growth in [20] is 90.8%; in [14], 110%; in [15], 110%; in [16], 95.3%; in [18], 99.9%; in [19], 104%.
With `CCCOC(=O)N[C@H]1CCc2cc(OC)c(OC)c(OC)c2-c2ccc(SC)c(=O)cc21`, the growth in test [1] is 14.8%; in [2], 14.2%; in [3] it was 34.3%; in [4] it was 36.2%; in test [5] it was 19.6%; in [6], 29.5%. In addition, the growth in test [7] is -14.6% (active); in test [8], 41.5%; in test [9], 18.6%; in [10], 58.7%; in test [11] it was 50.8%; in test [13] it was 29.5%. The growth in test [20] was 38.3%; in test [14], 48.2%; in test [15], 27.8%; in [16], 19.8%; in test [18], 4.23% (active); in test [19], 7.04% (active).
Take `CNC(=O)c1cccc(Cn2nc(C)c(NC(=O)c3ccc(COc4ccc(C(F)(F)F)cc4C)cc3)c2C)n1`: the growth in [1] was 49.4%; in [2] it was 42%; in test [3], 80.9%; in test [4], 47.8%; in [5], 44.7%; in [6], 34.6%. In addition, the growth in test [7] was -6.19% (active); in test [8], 63%; in [9], 55.2%; in test [10] it was 70.5%; in [11], 50.5%; in [13], 59.8%. The growth in [20] is 50.8%; in test [14], 56.2%; in test [15] it was 54.9%; in [16] it was 46.4%; in test [18] it was 60.2%; in test [19] it was 29.6%.
Regarding `Nc1c(S(=O)(=O)O)cc2c3c(cccc13)C(=O)OC2=O`, the growth was 95.9% in test [1]; 106% in test [2]; 79.2% in test [3]; 99.7% in test [4]; 97.8% in test [5]; 106% in test [6]. The growth is 102% in test [7]; 97.8% in test [8]; 94.3% in [9]; 51% in test [11]; 91.5% in [12]; 98.9% in [13]. In addition, the growth in [20] is 86.7%; in test [14] it was 127%; in test [15], 95.2%; in test [16] it was 79.9%; in [17], 106%; in test [18], 102%. For the same compound, the growth in [19] is 88.9%.
